Screening data from PubChem BioAssay.
KB-V1 cytotox – KB-V1 MDR subline cytotoxicity. KB-V1 MDR cells viability, CellTiter-Glo, 72 h. Potency, µM (titrated, usually from 46.1 µM), usual class: cytotoxic. hit rate 3.4% among 400,000. AID 1347076; further: potency means the concentration at half of the fitted maximal effect; on the % scale 0 is the no-effect control and ±100 the full control effect; nearly all actives have a fitted effect of over 60% in size
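Following 72 h at 37 degrees C with compound, KB-V1 cell viability was read by CellTiter-Glo luminescence, medium being phenol-red-free DMEM plus 10% FBS; concentration-response parameters came from normalized, curve-fitted qHTS data.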
KB-3-1 tox – KB-3-1 parental cell cytotoxicity | KB-3-1 viability, CellTiter-Glo ATP luminescence, 72 h | Potency, µM (series often up to 46.1 µM), hits mostly cytotoxic | hit rate 1.4% among 400,000; further: potency means the concentration at half of the fitted maximal effect; on the % scale 0 is the no-effect control and ±100 the full control effect; nearly all actives have a fitted effect of over 60% in size
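Parental KB-3-1 adenocarcinoma cells in phenol-red-free DMEM with 10% FBS were pin-treated with compounds at several concentrations, incubated 72 h at 37 °C, and viability read by CellTiter-Glo luminescence; concentration-effect curves were fitted after normalization.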
ASM inhibitor – inhibitors of human secretory acid sphingomyelinase; placental ASM, HMU-PC fluorogenic substrate, 60 min; Potency, µM (highest dose often 57.5 µM), for inactives: top-dose activity change, negative = inhibition, most hits filed as inhibitors; P17405; hit rate 0.006% among 340,000; further: potency means the concentration at half of the fitted maximal effect
Target sequence (P17405 47-631 limits assumed): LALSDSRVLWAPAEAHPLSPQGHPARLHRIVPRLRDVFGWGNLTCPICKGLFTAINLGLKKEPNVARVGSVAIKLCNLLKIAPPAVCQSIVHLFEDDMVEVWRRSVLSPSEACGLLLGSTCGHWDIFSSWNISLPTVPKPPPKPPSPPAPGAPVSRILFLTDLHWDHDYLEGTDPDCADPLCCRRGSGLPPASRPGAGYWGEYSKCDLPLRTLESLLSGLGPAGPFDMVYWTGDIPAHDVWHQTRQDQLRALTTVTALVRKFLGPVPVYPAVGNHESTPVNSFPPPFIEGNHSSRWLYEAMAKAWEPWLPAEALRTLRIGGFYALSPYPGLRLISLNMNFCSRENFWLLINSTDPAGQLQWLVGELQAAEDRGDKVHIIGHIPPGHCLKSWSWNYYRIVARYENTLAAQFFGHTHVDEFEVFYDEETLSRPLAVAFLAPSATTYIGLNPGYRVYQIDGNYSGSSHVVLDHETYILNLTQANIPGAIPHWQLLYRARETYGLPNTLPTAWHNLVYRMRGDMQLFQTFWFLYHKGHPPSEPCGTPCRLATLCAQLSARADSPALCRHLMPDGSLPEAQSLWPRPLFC
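Fluorogenic HMU-PC substrate (9 uM final) is turned over by placental ASM in 60 min at 37 C after a 10 min compound preincubation. Reaction ended by alkaline stop (pH 10), with fluorescence read at 386/447 nm.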
SW480 rerep – DNA re-replication induction in SW480 cells; SW480 DNA re-replication, Hoechst DNA content imaging, 48 h; Potency, µM (doses to about 46.1 µM), without a hit: at the top dose re-replication activation, usual class: activators; hit rate 1.8% among 340,000; further: potency means the concentration at half of the fitted maximal effect; % of control where 0% means no effect; nearly all actives have a fitted effect of over 55% in size
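Compounds, transferred as 23 nL by pin tool, were incubated with cells for 48 hr; DNA content per nucleus was then quantified by Hoechst staining and fluorescence plate imaging.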
MCF10A rerep – induces DNA re-replication in MCF 10a normal breast cells; hit rate 2.9% among 350,000; Potency, µM (highest dose often 46.1 µM), for inactives: at the top dose activity, positive = re-replication, hits mostly activators; AID 624296; MCF 10A DNA re-replication, Hoechst nuclear intensity, 48 h; further: potency means the concentration at half of the fitted maximal effect; % of control where 0% means no effect; nearly all actives have a fitted effect of over 50% in size
Giardia kill – kills Giardia lamblia; activity change, % at 7.66 µM, hits read low; hit rate 0.15% among 340,000; AID 540267; Giardia lamblia trophozoite viability; in the data active means activity change below about -80%; inconclusive means between about -30% and that limit;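 further: parasites exposed to compound for two days anaerobically before the ATP read; on the % scale 0 is the no-effect control and ±100 the full control effect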
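Killing of trophozoites was scored by loss of ATP luminescence after a 48 hrs anaerobic exposure to compounds at 37 deg C, using 100 cells per well.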
Numbers without * were called inactive; i = inactive; u = inconclusive; x = no result shown. This is a sample that favours compounds with a hit; in the whole collection about 6.9% have one here. Unless noted, the call rests on the fitted dose curve; in most records, active means well fitted curve in the direction sought with a large enough effect; inconclusive means small, poorly fitted or top-dose-only effect, or another doubt; inactive means no such curve, though single readings can be large; an effect the other way counts as inactive or inconclusive.

SMILES | KB-V1 cytotox | KB-3-1 tox | ASM inhibitor | SW480 rerep | MCF10A rerep | Giardia kill
C/C(=N\NC(=O)c1cc(C2CC2)nc2ccccc12)c1ccc(O)cc1O | i | u | -4.6% | 1.46µM* | 13.6% | 10.3
CN1CCN(c2ccccc2NC(=O)c2ccc(-c3ccc(Br)cc3)o2)CC1 | u | u | -3.4% | 8.2µM* | 4.11µM* | 3.6
CCN(CC)c1ccc(/C=N/NC(=S)NC)c(O)c1 | i | 9.2µM* | 183.5% | -4.9% | 1.3µM* | 12.8
CC(C)c1ccc(CC(=O)N2CCC2(C)C(=O)Nc2ccccc2)cc1 (configuration not stated) | i | i | x | x | x | x
COc1ccc2[nH]c3c(N4CCN(Cc5ccc6c(c5)OCO6)CC4)ncnc3c2c1 | u | u | 114.1% | u | u | 4.0
Cc1cccc(NC(=O)CSc2nc3c(c(=O)[nH]2)CN(Cc2ccc4c(c2)OCO4)CC3)c1C | i | i | x | x | x | x
CCCc1c(-c2ccccc2)ncn1Cc1ccccc1OC | 18.4µM* | u | x | x | x | x
Cc1ccc(CS(=O)(=O)c2ncc(Cl)c(C(=O)Nc3ccc(OC(F)F)cc3)n2)cc1 | 18.4µM* | 23.1µM* | -8.0% | u | 7.31µM* | 2.1
Cc1sc2ncnc(N3CCN(C(=O)c4ccco4)CC3)c2c1C | 18.4µM* | u | 6.0% | -0.8% | u | 41.2
Cc1ccc2c(c1)c(N1CCCC1=O)c(C(=O)Nc1ccc(F)cc1F)n2C | u | i | x | x | x | x
Cc1c2ccccc2nc2ccccc12 | i | i | i | -4.9% | -2.3% | 8.9
COC(=O)Nc1nc(-c2ccccc2)c(C(=O)c2ccccc2)s1 | u | 0.164µM* | -10.4% | 0.411µM* | 0.231µM* | 12.9
CCc1nc2cccnc2n1-c1ccc(CC(=O)Nc2ccccc2Cl)cc1 | i | i | x | x | x | x
Cc1cccc(N2CCN(S(=O)(=O)c3ccc(-c4cnc(C5CC5)o4)cc3)CC2)c1C | i | i | x | x | x | x
COc1cc(CNC(=O)c2cc(-c3cc(F)ccc3OC(C)C)n[nH]2)cc(OC)c1 | i | i | x | x | x | x
O=c1[nH]nc(SCCS(=O)(=O)c2ccc(F)cc2)n1-c1ccccc1 | i | i | -3.6% | 16.4% | 23.1µM* | -1.5
COC(=O)c1ccc(CSc2nnc(Nc3ccccc3OC)s2)o1 | i | i | -4.3% | 16.8% | 9.2µM* | 13.3
Cc1ccc(N2CCN(c3c(CN4CCCC4)c(=O)oc4ccccc34)CC2)c(C)c1 | i | i | x | x | x | x
CCOc1ccc(-c2cc3nc(C4CCN(C(=O)OC(C)(C)C)CC4)c(C(=O)Nc4ccc(C)c(F)c4)cn3n2)cc1 | i | i | x | x | x | x
Cn1cccc1C(=O)C(=O)Nc1ccc(F)c(F)c1 | i | i | -2.3% | -0.3% | 0.2% | -12.8
Cn1c(=O)oc2cc(S(=O)(=O)N3CCN(c4ccccc4F)CC3)ccc21 | i | i | -0.7% | -10.3% | -0.3% | -12.2
Cc1ccc(Cn2cnc3nc4c(cc3c2=O)CC(C)CC4)cc1 (configuration not stated) | i | i | x | x | x | x
Cc1ccccc1NC(=O)CCCSc1nc2ccccc2s1 | 14.6µM* | i | -11.8% | 0.3% | 12.7% | 8.8
Clc1ccc(OCc2nn3c(-c4ccncc4)nnc3s2)cc1 | 10.3µM* | i | -2.3% | -7.2% | 12.4% | -4.0
CC1CCCCN1C(=O)COC(=O)c1ccc(S(C)(=O)=O)c([N+](=O)[O-])c1 (configuration not stated) | i | u | x | x | x | -11.7
O=C1CC(O)(C(F)(F)F)Oc2c1ccc1ccccc21 (configuration not stated) | i | i | -2.8% | u | 20.6µM* | -11.7
CCCCc1ccc(-c2csc(/C(C#N)=C/c3ccc(C)o3)n2)cc1 | i | i | -14.3% | 0.0% | u | 7.8
COc1cccc(NC(=O)Nc2nnc(Cc3ccccc3F)s2)c1 | u | i | -5.9% | 5.3% | 14.6µM* | 10.5
